For one molecule, outcome results are on record in PubChem BioAssay AID504415 (Broad Institute, 2011).

Measured potencies and affinities stand elsewhere. Inconclusive results are not listed. Calls of active or inactive are those of the source.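 How the source made its calls: active means compound lowering the signal whose fitted half-maximal concentration is at most ten times its top tested dose; inconclusive means flat curve with 30 to 70% loss, or poor fit; inactive means the rest.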

A short description of this assay: Mcl1-dependent cancer cell viability – HMC-1-8 cells, luminescence, dry powder, selectivity assay for A1 inhibitor project, dose response (AID 504415). The settings on record: HMC-1-8 (Mcl1-dependent) viability, Glo luminescence, 24 h; series mostly up to 35 µM.

Turning to `C/C1=C/C(=O)O[C@@H]2C[C@@H](CC[C@H](C)/C=C\CC1)O[C@@](O)(C1CSC(=O)N1)C2` (stereo partly specified), the molecule was called inactive.
